Screens (PubChem BioAssay)
A selection: hits, their analogues and other compounds. The true share with any hit is near 11%.
ALDH1A1 block: blocks purified human ALDH1A1 activity; P00352; Purified ALDH1A1, NADH fluorescence, propionaldehyde substrate; Potency, µM (top dose mostly 75.3 µM), hits mostly inhibitors; actives 7.3% (n = 220,000); AID 1030; active = well fitted inhibition curve with a large enough effect, not every such curve was filed as active; inconclusive = small, poorly fitted or top-dose-only effect, or another doubt; inactive = no such curve, though single readings can be large or run the other way
Target sequence (P00352 whole entry, looked up): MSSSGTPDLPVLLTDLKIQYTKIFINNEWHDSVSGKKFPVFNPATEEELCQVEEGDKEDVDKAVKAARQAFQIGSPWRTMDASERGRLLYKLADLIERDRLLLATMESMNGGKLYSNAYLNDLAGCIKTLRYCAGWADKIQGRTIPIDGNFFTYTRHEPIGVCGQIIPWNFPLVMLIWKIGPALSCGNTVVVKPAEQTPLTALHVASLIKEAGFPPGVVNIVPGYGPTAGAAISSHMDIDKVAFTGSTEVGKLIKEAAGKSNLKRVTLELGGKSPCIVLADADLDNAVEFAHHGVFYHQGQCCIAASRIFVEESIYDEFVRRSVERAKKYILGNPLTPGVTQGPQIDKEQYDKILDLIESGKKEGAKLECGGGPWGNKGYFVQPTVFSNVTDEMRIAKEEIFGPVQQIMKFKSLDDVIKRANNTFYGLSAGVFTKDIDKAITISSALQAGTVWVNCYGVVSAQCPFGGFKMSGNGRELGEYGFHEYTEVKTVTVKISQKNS
HttQ103 aggreg: mutant huntingtin aggregation inhibition. PC12 HttQ103-GFP aggregates, Acumen cytometry, 40 h. Potency, µM (top dose mostly 46.1 µM), most hits filed as inhibitors. actives 1.1% (n = 220,000). AID 1688; also: nearly all actives have a fitted effect of over 60% in size
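PC12 cells stably carrying ecdysone-inducible HTT exon 1 Q103–GFP were induced with tebufenozide (100 nM final) and treated with library compounds in titration. GFP aggregates in lysates were counted by laser scanning cytometry.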
PNC inhibitor: blocks assembly of the perinucleolar compartment; PC3M PTB-GFP, PNC prevalence imaging, 16 h; active compounds read low; activity change (PNC), negative = inhibition, % at 10 µM; actives 3.1% (n = 140,000); AID 2417;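 active = readout at or below -70, meaning at least 70% loss of cells showing the perinucleolar compartment, a nuclear body marking cancer cells; inconclusive = readout between -30 and a set limit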
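Read-out is percentage of cells bearing a perinucleolar compartment, from automated 20x imaging of fixed, Hoechst-stained PC3M PTB-GFP cells. Cells were seeded 4 h, then exposed 16 h to compound (23 nl of library stock) in duplicate plates.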
HTT cytoprotect: Huntington cell model cytoprotection by ATP luminescence; PC12 HTT-Q103 induced, cytoprotection, ATP luminescence, 40 h; Potency, µM (titrated, usually from 56.4 µM), usual class: activators; actives 0.14% (n = 230,000); also: nearly all actives have a fitted effect of over 45% in size
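Compounds added alongside 100 nM tebufenozide, which induces toxic Q103 huntingtin exon 1-GFP in stable PC12 cells; surviving cells quantified by luminescent ATP measurement. Medium: phenol red-free DMEM, 5% equine and 5% calf serum.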
RGS12 GoLoco inh-1: inhibitors of human Gai1-RGS12 GoLoco interaction (red fluorophore). P63096. Gai1:RGS12 GoLoco peptide FP, rhodamine, 10 min. Potency, µM (top dose mostly 61.6 µM), usual class: inhibitors. actives 0.44% (n = 230,000); active = well fitted inhibition curve with a large enough effect, not every such curve was filed as active; inactive = no such curve, though single readings can be large or run the other way; also: nearly all actives have a fitted effect of over 30% in size
HPGD block: blocks human HPGD enzyme activity; Potency, µM, most hits filed as inhibitors; purified HPGD, NADH fluorescence kinetic, PGE2 substrate; actives 4.3% (n = 150,000); active = well fitted inhibition curve with a large enough effect, not every such curve was filed as active; inconclusive = small, poorly fitted or top-dose-only effect, or another doubt; inactive = no such curve, though single readings can be large or run the other way
Target sequence (P15428 whole entry, looked up): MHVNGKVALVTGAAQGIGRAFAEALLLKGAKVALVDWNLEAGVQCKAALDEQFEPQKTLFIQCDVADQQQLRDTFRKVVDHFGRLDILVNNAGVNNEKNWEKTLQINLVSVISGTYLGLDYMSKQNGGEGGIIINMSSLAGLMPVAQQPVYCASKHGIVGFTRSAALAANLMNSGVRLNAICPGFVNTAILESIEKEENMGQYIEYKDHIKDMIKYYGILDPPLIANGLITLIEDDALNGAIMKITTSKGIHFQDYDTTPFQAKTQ
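20 nM HPGD preincubated 15 min at room temperature with compound in 50 mM Tris-HCl pH 8, 0.01% Tween 20. Started with 1 mM NAD+ and 30 uM prostaglandin E2; NADH fluorescence (360/450 nm) read 5 times over 30-s intervals, last minus first.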
RGS12 GoLoco inh-2: confirmation of human RGS12 GoLoco motif inhibitors. shares compounds with RGS12 GoLoco inh-1. Gai1/rhodamine-RGS12 GoLoco peptide fluorescence polarization. Potency, µM (titrated, usually from 57.1 µM), most hits filed as inhibitors. actives 50% (n = 110)
HPGD inh conf: confirmation of human HPGD inhibitors; shares compounds with HPGD block; recombinant HPGD, NADH fluorescence, PGE2 substrate; Potency, µM (titrated, usually from 57.1 µM), most hits filed as inhibitors; actives 90% (n = 90); AID 2429; calls by dose curve
Hits are given with their value; [ ] = another dose, or the depositor's remark. Unless noted, calls follow the shape of the dose curve; as a rule, active = well fitted curve in the direction sought with a large enough effect; inconclusive = small, poorly fitted or top-dose-only effect, or another doubt; inactive = no such curve, though single readings can be large; an effect the other way counts as inactive or inconclusive.

Screening COCCn1c(=O)c(-c2ccc(Cl)cc2)nc2cncnc21 returned ALDH1A1 block inconclusive, HTT cytoprotect inconclusive, RGS12 GoLoco inh-1 inactive and HPGD block inconclusive.
`COc1ccc(S(=O)(=O)Nc2cc(Sc3ncn[nH]3)c(O)c3ccccc23)cc1` gave ALDH1A1 block inconclusive, HttQ103 aggreg inactive[9.22 µM], PNC inhibitor inactive, HTT cytoprotect inactive, RGS12 GoLoco inh-1 inactive, HPGD block 1.1µM and HPGD inh conf 0.35µM.
CCn1cc(C(=O)NCc2ccco2)c(=O)c2cc(S(=O)(=O)N3CCC(C)CC3)ccc21 was read as ALDH1A1 block inconclusive, HttQ103 aggreg inconclusive, PNC inhibitor inactive, HTT cytoprotect inactive[0.074 µM], RGS12 GoLoco inh-1 inactive and HPGD block inactive.
CCCCCn1c(CN2CCN(C(=O)c3ccco3)CC2)nc2c1c(=O)n(C)c(=O)n2C was read as HttQ103 aggreg inactive[9.22 µM], HTT cytoprotect inactive[10 µM] and RGS12 GoLoco inh-1 inactive.
Screening COc1ccccc1OCc1ccc(C(=O)NN)o1 returned HttQ103 aggreg inactive[9.22 µM], HTT cytoprotect inactive[10 µM] and RGS12 GoLoco inh-1 inactive.
Cn1c(SCC(=O)Nc2ccccc2)nnc1-c1ccc(NC(=O)CCc2ccccc2)cc1 was read as ALDH1A1 block inactive, HttQ103 aggreg inactive, PNC inhibitor inactive, HTT cytoprotect inactive[10 µM], RGS12 GoLoco inh-1 inactive, HPGD block inactive and RGS12 GoLoco inh-2 inactive.
For CCC(=O)Nc1ccc(-c2nnc(SCC(=O)N3CCCCC3)n2C)cc1 the results were ALDH1A1 block inactive, HttQ103 aggreg inactive, PNC inhibitor inactive, HTT cytoprotect inactive, RGS12 GoLoco inh-1 inactive, HPGD block inactive and RGS12 GoLoco inh-2 inactive.
`O=C(c1ccc(COc2ccccc2Br)cc1)N1CCCCC1` gave ALDH1A1 block inconclusive, HttQ103 aggreg inactive, PNC inhibitor inactive, HTT cytoprotect inactive, RGS12 GoLoco inh-1 inactive, HPGD block 0.045µM and HPGD inh conf 0.089µM.
For O=C(CSc1n[nH]c(-c2ccccc2)n1)Nc1ncc(Br)cc1Br the results were ALDH1A1 block inactive, HttQ103 aggreg inactive, PNC inhibitor inactive, HTT cytoprotect inactive, RGS12 GoLoco inh-1 inactive, HPGD block 0.79µM and HPGD inh conf 1.4µM.
Screening Cc1oc(-c2cccc(Cl)c2)nc1CSc1nc2c(c(=O)[nH]1)CCC2 returned ALDH1A1 block inactive, HttQ103 aggreg inactive, PNC inhibitor inactive, RGS12 GoLoco inh-1 inactive, HPGD block 0.56µM and HPGD inh conf 1.3µM.
Screening Cc1ccc(S(=O)(=O)N(C)c2ccc(C(=O)N3CCC(C(N)=O)CC3)cc2)cc1 returned ALDH1A1 block inactive, HttQ103 aggreg inactive, PNC inhibitor inactive, HTT cytoprotect inactive[0.074 µM], RGS12 GoLoco inh-1 inactive, HPGD block 28µM and HPGD inh conf inconclusive.
Cc1ccccc1C(=O)N1CCc2ccccc2C1 was read as ALDH1A1 block inconclusive, HttQ103 aggreg inconclusive, PNC inhibitor inactive, HTT cytoprotect inactive, RGS12 GoLoco inh-1 inactive, HPGD block 0.63µM and HPGD inh conf 2.5µM.
Screening Fc1ccccc1CSc1nc2ncc(Br)cc2[nH]1 returned ALDH1A1 block inactive, HttQ103 aggreg inactive[9.22 µM], PNC inhibitor inactive, HTT cytoprotect inactive, RGS12 GoLoco inh-1 inactive, HPGD block 0.79µM and HPGD inh conf 0.63µM.
COC(=O)N1C2CC3(C)CC(=O)CC1(C)C3c1ccccc12 (stereo not drawn) was read as ALDH1A1 block inactive[13.5 µM], HTT cytoprotect inactive[10 µM], RGS12 GoLoco inh-1 inactive[14.2 µM] and HPGD block inactive.
For COC(=O)N[C@@H](CCc1ccccc1)[C@]1(C(C)=O)CCCC1=O the results were ALDH1A1 block inactive, HTT cytoprotect inactive, RGS12 GoLoco inh-1 inactive and HPGD block inactive.
O=C(c1sc2cc([N+](=O)[O-])ccc2c1Cl)N1CCCCC1 was read as ALDH1A1 block inconclusive, HttQ103 aggreg inactive, PNC inhibitor inactive, HTT cytoprotect inactive[10 µM], RGS12 GoLoco inh-1 inactive, HPGD block 1.1µM and HPGD inh conf 0.56µM.
For CC1=C(C)C[C@@]23CCCN2C(=O)CCC[C@H]3C1 the results were ALDH1A1 block inconclusive, HTT cytoprotect inactive, RGS12 GoLoco inh-1 inactive and HPGD block inactive.
O=C(CSc1ccc(Cl)cc1)N1CCC(c2nc3ccccc3s2)CC1 was read as ALDH1A1 block inactive, HttQ103 aggreg inconclusive, PNC inhibitor inactive, HTT cytoprotect inactive, RGS12 GoLoco inh-1 inactive and HPGD block inactive.
COc1ccccc1C(=O)Nc1ccc(C(=O)N2CCCC2)cc1 was read as ALDH1A1 block inactive, HttQ103 aggreg inactive, PNC inhibitor inconclusive, HTT cytoprotect inactive, RGS12 GoLoco inh-1 inactive, HPGD block 1.4µM and HPGD inh conf 1µM.
`CN(Cc1cc(=O)n2ccsc2n1)C1CCCCC1` gave ALDH1A1 block inconclusive, HttQ103 aggreg inactive[9.22 µM], HTT cytoprotect inactive and RGS12 GoLoco inh-1 inactive.
For CC1=C(C(=O)NCc2ccccc2)C(c2cccs2)NC(=S)N1 (stereo not drawn) the results were ALDH1A1 block inconclusive, HttQ103 aggreg inactive, HTT cytoprotect inactive and RGS12 GoLoco inh-1 inactive.
`O=C(Nc1ccc(C(=O)N2CCCCC2)cc1)c1ccc(Br)cc1` gave ALDH1A1 block 14µM, HttQ103 aggreg inconclusive, PNC inhibitor inactive, HTT cytoprotect inactive, RGS12 GoLoco inh-1 inactive, HPGD block 0.63µM and HPGD inh conf 0.35µM.
CC1CCCN(C(=O)c2sc3cc([N+](=O)[O-])ccc3c2Cl)C1 (stereo not drawn) was read as ALDH1A1 block 5.6µM, HttQ103 aggreg inactive, PNC inhibitor inactive, HTT cytoprotect inactive, RGS12 GoLoco inh-1 inactive, HPGD block 0.45µM and HPGD inh conf 0.5µM.
Cc1ccccc1OCCN1CCC(Cc2ccccc2)CC1 was read as ALDH1A1 block inactive, HttQ103 aggreg inactive, HTT cytoprotect inactive and RGS12 GoLoco inh-1 inactive.
For CCN(CC)C(=O)c1sc2nc(-c3cccs3)cc(-c3ccc(Cl)cc3)c2c1N the results were ALDH1A1 block inconclusive, HttQ103 aggreg inactive, PNC inhibitor inactive, HTT cytoprotect inactive, RGS12 GoLoco inh-1 inactive, HPGD block 6.3µM and HPGD inh conf 10µM.
For O=C(CSc1nc2ncc(Br)cc2[nH]1)c1cccc([N+](=O)[O-])c1 the results were ALDH1A1 block inconclusive, HttQ103 aggreg inactive, PNC inhibitor inactive, HTT cytoprotect inactive[10 µM], RGS12 GoLoco inh-1 inactive, HPGD block 7.9µM and HPGD inh conf 2.2µM.
